Compound activity: PubChem BioAssay, Broad Institute
Compounds with a hit are over-represented: about 4% of the library has one in this group of screens.
RAD52 anneal inh – inhibitors of human RAD52 DNA annealing; P43351; recombinant RAD52 DNA annealing, FRET fluorescence; inhibition, % at 18.7 µM; hit rate 0.46% among 360,000; AID 651710;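 active means every replicate showing at least 50% inhibition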
Target sequence (P43351 whole entry, looked up): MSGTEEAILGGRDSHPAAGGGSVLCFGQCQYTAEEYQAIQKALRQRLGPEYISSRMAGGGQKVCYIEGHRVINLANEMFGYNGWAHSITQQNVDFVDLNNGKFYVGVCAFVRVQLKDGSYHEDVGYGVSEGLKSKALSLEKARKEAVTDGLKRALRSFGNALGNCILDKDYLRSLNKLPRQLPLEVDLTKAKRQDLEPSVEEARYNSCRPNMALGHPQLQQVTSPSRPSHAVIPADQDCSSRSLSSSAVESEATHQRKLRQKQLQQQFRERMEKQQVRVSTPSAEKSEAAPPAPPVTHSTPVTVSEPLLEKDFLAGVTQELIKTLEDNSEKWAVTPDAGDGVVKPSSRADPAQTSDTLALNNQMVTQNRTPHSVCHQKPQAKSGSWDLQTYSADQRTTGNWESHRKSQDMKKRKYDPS
FGF22 binding – FGF22 (human) thermal shift binding | Q9HCT0 | recombinant FGF22 thermal shift, SYPRO orange fluorescence; percent of sucrose octasulfate shift, DMSO zero | activity (Tm shift, normalised), % at 9.99 µM | AID 651658 | hit rate 1.5% among 340,000;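 active means mean Tm shift, scaled 0 neutral to 100 positive control, at about 1.3% or above, every replicate too, limit read from the data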
Target sequence (Q9HCT0 whole entry, looked up): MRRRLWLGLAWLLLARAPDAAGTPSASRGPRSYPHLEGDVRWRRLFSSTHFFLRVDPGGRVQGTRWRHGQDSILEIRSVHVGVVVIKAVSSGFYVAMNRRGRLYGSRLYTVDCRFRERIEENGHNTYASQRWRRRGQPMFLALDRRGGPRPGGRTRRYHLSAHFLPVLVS
AF4-AF9 inh – inhibitors of human MLL-AF4/AF9 interaction. AlphaScreen, biotin-AF4 peptide binding to FLAG-AF9. inhibition, % at 10 µM. P42568. hit rate 0.47% among 350,000;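 active means every replicate reaching a set inhibition limit, whatever the replicate mean, cut at about 25% in these data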
DENV2 CPE – protects cells from dengue virus 2 cytopathic effect; AID 651640; CPE inhibition, % at 9.99 µM; DENV2-infected cells, cytopathic effect rescue, plate reader; hit rate 1.7% among 350,000; in the data active means CPE inhibition above about 20%, passing the limit was not always enough; tested in BHK-21 cells
ERAP1 inh – blocks human ERAP1 aminopeptidase activity; inhibition, % at 10.7 µM; hit rate 0.15% among 340,000; recombinant ERAP1, Leu-AMC fluorescence, 60 min; Q9NZ08;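 active means mean replicate inhibition of at least 30%, or all replicates individually reaching that 30% level; inactive means mean below 30% and not every replicate reaching it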
Each line names hits and unclear results; the compound was inactive in the other large screens.

COC(=O)C[C@H]1CC[C@H]2[C@@H](COc3ccc(NC(=O)c4cccs4)cc3C(=O)N2C)O1	none (no result: FGF22 binding)
COc1ccc(/C=N/N2CCN(c3ccccc3)CC2)cc1Br	none
Cc1ccc(COCCN2CCN(S(=O)(=O)c3ccc(C)cc3)CCC2=O)cc1	none
CN(C)C(=O)C[C@H]1CC[C@H]2[C@@H](COC[C@H](O)CN2CC2CCCC2)O1	DENV2 CPE 48
CC(=O)c1ccc(OCc2cc(C(=O)NCCN3CCCC(O)C3)no2)cc1 (stereo not drawn)	none
O=C(CNCc1ccccc1)Nc1cccc(Cl)c1Cl	none
C[C@H](O)C#Cc1cnc2c(c1)C(=O)N([C@H](C)CO)C[C@H](C)[C@H](CN(C)Cc1ccc(-c3ccccc3)cc1)O2	none
COc1ccc2c3c([nH]c2c1)[C@H](CO)N(S(C)(=O)=O)CC31CCN(CC2CCOCC2)CC1	none
CC(=O)N/C(=C\c1ccccc1)C(=O)OCC(=O)NC1CCCC1	DENV2 CPE 21.3
O=C1O[C@@H](c2ccccc2)[C@@H](c2ccccc2)N2[C@@H](c3ccccc3OCCO)[C@]3(C(=O)Nc4ccc(C#CCCO)cc43)[C@@H](C(=O)O)[C@H]12	FGF22 binding 16
COc1ccc(/C=N/N2CCN(c3ccc(Cl)cc3)CC2)cc1	none
COc1ccc(S(=O)(=O)Nc2ccc3c(c2)CC(=O)N([C@H](C)CO)C[C@@H](C)[C@H](CN(C)Cc2ccc(Cl)c(Cl)c2)O3)cc1	DENV2 CPE 38
O=C(C1CC1)N1CC[C@H]2[C@H](CO)Nc3ccc(Br)cc3[C@H]21	DENV2 CPE 27.0
Cc1cc(C)cc(NC(=S)N2CCN(c3ncccn3)CC2)c1	none
CCNC(=O)C[C@@H]1CC[C@@H]2[C@H](COC[C@@H](O)CN2C(=O)CC)O1	none
CC(C)C[C@@H]1CN=C(N)N1C[C@@H]1CCCN1C[C@H](C)N1C[C@@H](Cc2ccccc2)N(CCCC2CCCC2)C1=N	none
Cc1cc(Cl)c2oc(C(=O)N(C)CCCN3CCOCC3)c(C)c2c1	none
COc1ccc(CN(C)C[C@@H]2OCCCC[C@@H](C)Oc3ccc(NC(=O)Nc4ccccc4)cc3C(=O)N([C@@H](C)CO)C[C@H]2C)cc1	DENV2 CPE inconclusive (no result: RAD52 anneal inh, AF4-AF9 inh, ERAP1 inh)
Cc1ccc(CN(C)C[C@@H]2OCc3cnnn3CCCC(=O)N([C@H](C)CO)C[C@@H]2C)cc1	none
Cc1ccc(OCc2nnc(SCc3cc(=O)[nH]c4ccccc34)n2-c2ccccc2)cc1	DENV2 CPE 60.3
CCCC#Cc1ccc([C@H]2[C@H](CO)N3CCCCN(CC4CC4)C[C@@H]23)cc1	none
O=C1/C(=C/c2cccs2)CCC/C1=C\c1cccs1	none
Cc1ccc2nc(N(CCCN(C)C)C(=O)c3ccco3)sc2c1	none (no result: ERAP1 inh)
CC(C)CC#Cc1ccc2c(c1)O[C@H](CN(C)S(=O)(=O)c1cccc(F)c1)[C@H](C)CN([C@H](C)CO)S2(=O)=O	DENV2 CPE 22
O=C(C[C@@H]1CC[C@H]2[C@@H](COC[C@H](O)CN2Cc2ccccc2)O1)N[C@@H]1CCN(Cc2ccccc2)C1	DENV2 CPE 39
CO[C@@H]1CN(C)C(=O)c2ccc(NS(=O)(=O)c3ccccc3F)cc2OC[C@@H](C)NC[C@@H]1C	none
O=C(Nc1ccc(F)cc1)N1CCN(c2ncccn2)CC1	FGF22 binding 43.1
CO[C@H]1CN(C)C(=O)c2ccc(NC(=O)NC(C)C)cc2OC[C@H](C)N(Cc2ccc(-c3ccccn3)cc2)C[C@@H]1C	none
CC(=O)N(C)C[C@H]1OCc2ccccc2-c2c(n(C)c3ccccc23)C(=O)N([C@H](C)CO)C[C@H]1C	DENV2 CPE 34
CC(NC(=O)c1ccccc1)C(=O)N/N=C/c1cccc([N+](=O)[O-])c1 (stereo not drawn)	FGF22 binding 43
O=C(C[C@H]1C=C[C@@H](NC(=O)CCN2CCCCC2)[C@H](CO)O1)Nc1ccccc1	none (no result: FGF22 binding)
COc1ccc(CC(=O)NC2CCCCCC2)c(OC)c1	DENV2 CPE 63.8
CN(NC(=O)c1ccco1)c1nc2ccccc2nc1C(F)(F)F	FGF22 binding 43
C[C@@H]1CN([C@H](C)CO)C(=O)c2cc(NC(=O)NC3CCCCC3)ccc2O[C@@H](C)CCCCO[C@H]1CN(C)Cc1ccc2c(c1)OCO2	DENV2 CPE 63
C=CCNC(=O)[C@H]1[C@@H]2C(=O)O[C@@H](c3ccccc3)[C@@H](c3ccccc3)N2[C@@H](c2ccc(O)cc2)[C@]12C(=O)N(C(=O)OCCOC)c1ccc(C#Cc3ccc(OC)cc3)cc12	none
Cn1cc(C=O)c2ccccc21	none
COc1ccc2c3c([nH]c2c1)[C@H](CO)N(S(C)(=O)=O)CC31CN(C(=O)c2ccncc2)C1	none
CCCCn1nc(C(=O)Nc2ccc3c(c2)OCO3)c2ccccc2c1=O	DENV2 CPE 36.2
C[C@H](CO)N1C[C@H](C)[C@@H](CN(C)CC2CCCCC2)Oc2ccc(NC(=O)NC3CCCCC3)cc2CC1=O	none
COCC(=O)Nc1ccc2c(c1)OC[C@@H](C)N(C(=O)COC)C[C@@H](C)[C@@H](OC)CN(C)C2=O	none
CCC(=O)N1[C@H](CO)[C@@H](c2ccccc2)[C@@H]1CN(C(C)C)S(C)(=O)=O	none
COCC(=O)Nc1ccc2c(c1)C(=O)N(C)[C@@H]1CC[C@@H](CC(=O)NCCc3ccncc3)O[C@H]1CO2	none
CC=Cc1ccc2n(c1=O)C[C@H]1[C@H](CO)[C@@H](C(=O)NCCC)N(Cc3cocn3)[C@@H]21 (mixture of isomers)	DENV2 CPE 78
C[C@@H]1CCCCO[C@@H](CN(C)S(=O)(=O)c2cn(C)cn2)[C@@H](C)CN([C@@H](C)CO)C(=O)c2cc(NS(=O)(=O)c3ccccc3)ccc2O1	none
Cc1nn(-c2ccc([N+](=O)[O-])cc2)c2c1C(c1ccc(OC(F)F)cc1)N1C(=N2)C(=O)Nc2ccccc21 (stereo not drawn)	FGF22 binding 43
O=C(CN1C(=O)NC2(CCCC2)C1=O)N1CCc2ccccc2C1	FGF22 binding 43
CC(C)NC(=O)N(C)C[C@H]1OCCCC[C@@H](C)Oc2ccc(NC(=O)C3CCCCC3)cc2C(=O)N([C@@H](C)CO)C[C@H]1C	none
CCC/C(C#CCCN1C(=O)c2ccccc2C1=O)=C1/c2ccccc2C(=O)N1c1ccccc1	DENV2 CPE 79
CN(C)CCn1c(=O)n(Cc2ccccc2)c(=O)c2c3c(sc21)CCCCC3	AF4-AF9 inh 26
CCCNC(=O)Nc1ccc2c(c1)C(=O)N(C)C[C@H](OC)[C@H](C)CN(C(=O)C1CCC1)[C@@H](C)CO2	none (no result: ERAP1 inh)
CCN(CC)c1ccc(/C=N/N2CCN(c3ccccc3OC)CC2)cc1	AF4-AF9 inh 30
